Measurements as given in PubChem BioAssay (Tox21).
Inconclusive results are not listed. A number with no mark means an inactive call. Calls of active or inactive are those of the source. The call rests on the fitted dose curve.

assay: qHTS assay to identify small molecule agonists or antagonists of the thyroid stimulating hormone receptor (TSHR) signaling pathway - wild type cell line counter screen (AID 1259384); conditions: HEK293 wild type, cAMP HTRF counter-screen, active compounds read high; series mostly up to 92.4 µM; cAMP activity change: at the top concentration
Source text: U.S. Tox21 Program National Center for Advancing Translational Sciences [NCATS] NIH Chemical Genomics Center [NCGC] U.S. Environmental Protection Agency [EPA] National Institutes of Environmental Health Sciences [NIEHS] National Toxicology Program [NTP] U.S. Food and Drug Administration [FDA] Tox21 Assay Overview: TSHR is the receptor for thyrotropin (thyroid stimulating hormone or TSH), a member of the glycoprotein hormone family. TSH is released by the anterior pituitary gland and is the main regulator of thyroid gland growth and development. Upon binding circulating thyrotropin, a G-protein signal cascade activates adenylyl cyclase and […] cAMP concentration is increased. cAMP is a key second messenger involved extensively in cellular signal transduction pathways associated with the majority of G-protein coupled receptors (GPCRs). The activation of these GPCRs by neurotransmitters, lipids, nucleotides, peptides and hormones results in the activation or the inhibition of plasma membrane-bound adenylate cyclase through heterotrimeric G-proteins. A cell-based TSHR-Hek293 assay can be used to identify TSHR agonists. To eliminate the false positive compounds identified from screening a cell-based TSHR-Hek293 cell line, cAMP assay in a wild type Hek293 cells was used as a counter screening.
Tox21 Assay Protocol Summary: Hek293 cells (wild type) were dispensed at 800 cells/4 uL/well in 1536-well white plates using a Multidrop dispenser. After the assay plates were incubated at a 37 C/5% CO2 incubator for 18 hrs, 23 nL of compounds dissolved in DMSO, positive controls or DMSO only was transferred to the assay plate by a pin tool, followed by 1 ul medium containing Ro20-1724. After 30 min of incubation at room temperature, 2.5 ul/well of cAMP-d2 and 2.5 ul/well of anti-cAMP-cryptate were added respectively into the assay plates using a Flying Reagent Dispenser. The plates were incubated at room temperature for 1 hr. The fluorescence intensity in the plates was measured using an Envision plate reader. Each test compound was measured at 15 concentrations and in triplicates.
On the % scale 0 is the no-effect control and ±100 the full control effect.

Compound	cAMP activity change	outcome
CC1=C(CC=O)C(C)(C)CCC1	-4.85%	–
CCc1ccccc1	1.2%	–
O=C1Cc2ccccc2N1c1c(Cl)cccc1Cl	-2.98%	–
CC(C)C(O)(c1ccc(OC(F)(F)F)cc1)c1cncnc1 (stereo not given)	1.02%	–
C/C=C(/C(=C/C)c1ccc(O)cc1)c1ccc(O)cc1	-0.32% [at 42.5 µM]	–
CC(CCC(=O)O)C(=O)O (stereo not given)	-5.08%	–
O=[N+]([O-])c1ccc(Nc2ccc(Nc3ccccc3)c(S(=O)(=O)O)c2)c([N+](=O)[O-])c1	1.79%	–
CCCCCCCCC(CCCCCC)C(=O)O (stereo not given)	4.15%	–
COC(=O)CS	5.53%	–
O=[N+]([O-])c1ccc(O/N=C/c2cc(Br)c(O)c(Br)c2)c([N+](=O)[O-])c1	-4.87%	–
CN1C(=O)c2ccccc2C1=O	1.04%	–
c1ccc(C[n+]2cccc3ccccc32)cc1	-2.77%	–
C[C@]12CC[C@@H]3c4ccc(O)cc4CC[C@H]3[C@@H]1CC[C@@H]2OC(=O)CCC1CCCC1	–	inactive
C[C@@]12CCC[C@H]1[C@@H]1CC[C@H]3C[C@@H](O)CC[C@]3(C)[C@H]1CC2	3.13% [at 42.5 µM]	–
CCC1(CO)COCOC1	8.96%	–
O=C(O)CCC(=O)C(=O)O	1.76%	–
CCCCC(CC)COP(=O)(O)O (stereo not given)	-6.5%	–
COc1ccc(OC(=O)N(CC(=O)O)Cc2ccc(OCCc3nc(-c4ccccc4)oc3C)cc2)cc1	-3.87% [at 42.5 µM]	–
CCOC(=O)C1=C(C)NC(C)=C(C(=O)OC)C1c1cccc(Cl)c1Cl (stereo not given)	0.112% [at 42.5 µM]	–
COC(=O)C1=C(C)NC(C)=C(C(=O)O[C@@H]2CCCN(Cc3ccccc3)C2)[C@@H]1c1cccc([N+](=O)[O-])c1	-6.2% [at 42.5 µM]	–

Compound	cAMP activity change	outcome
CC(=O)N/N=C/c1ccc([N+](=O)[O-])o1	-2.97% [at 42.5 µM]	–
CCCCCCCCN	-2.83%	–
CC(=O)NC1(c2cccc(F)c2)CCN(CC[C@@]2(c3ccc(Cl)c(Cl)c3)CN(c3ccccc3)C(=O)CO2)CC1	-0.0314%	–
O=C(O)c1ccc(OCCCOc2ccc(C(=O)O)cc2)cc1	3.28% [at 42.5 µM]	–
Cc1ccc2c(Br)cc(Br)c(O)c2n1	-4.45% [at 42.5 µM]	–
COc1ccccc1N1CCN(CC(O)COc2cccc3ccccc23)CC1 (stereo not given)	-1.51% [at 42.5 µM]	–
O=c1[nH]c2ccc(Cl)cc2o1	-1.15%	–
O=C(/C=C/c1ccc(O)c(O)c1)O[C@@H]1C[C@@](OC(=O)/C=C/c2ccc(O)c(O)c2)(C(=O)O)C[C@@H](O)[C@@H]1O	-3.82% [at 42.5 µM]	–
CNC(=O)c1cnn(-c2nc(N)c3ncn([C@@H]4O[C@H](CO)[C@@H](O)[C@H]4O)c3n2)c1	8.68% [at 42.5 µM]	–
C=C1CCC2CC1C2(C)C (stereo not given)	4.28%	–
CC(=O)OCC(=O)NCCCOc1cccc(CN2CCCCC2)c1	2.62% [at 42.5 µM]	–
CCOC(=O)c1ccc(C#Cc2ccc3c(c2)C(C)(C)CCS3)nc1	7.95% [at 42.5 µM]	–
O=c1[nH]ncc2ccccc12	2.09%	–
CCCCN(CCN(CCCC)C(=O)N1CCOCC1)C(=O)N1CCOCC1	-6.2% [at 42.5 µM]	–
CCCCOc1ccc(OCCCN2CCOCC2)cc1	-3.36% [at 42.5 µM]	–
O=C=Nc1ccc(Cl)c(Cl)c1	11.1%	–
C=C1C[C@@]23CC[C@H]4[C@@](C)(CCC[C@@]4(C)C(=O)O[C@@H]4O[C@H](CO)[C@@H](O)[C@H](O)[C@H]4O)[C@@H]2CC[C@]1(O[C@@H]1O[C@H](CO)[C@@H](O)[C@H](O[C@@H]2O[C@H](CO)[C@@H](O)[C@H](O)[C@H]2O)[C@H]1O[C@@H]1O[C@H](CO)[C@@H](O)[C@H](O)[C@H]1O)C3	-2.81%	–
C=CC(=O)[O-].C=CC(=O)[O-].[Zn+2]	1.27%	–
O=C(Nc1cccc2c(=O)cc(-c3nn[nH]n3)oc12)c1ccc(OCCCCc2ccccc2)cc1	2.58% [at 42.5 µM]	–
CO/N=C(/C(=O)N[C@@H]1C(=O)N2C(C(=O)O)=C(COC(N)=O)CS[C@H]12)c1ccco1	-2.65%	–
